Compound activity: PubChem BioAssay, The Scripps Research Institute Molecular Screening Center
M1 PAM parental = nonselective activator or artifact in parental CHO-K1 calcium assay. ATP EC20, Fluo-8 calcium fluorescence; 0% at ATP EC20, 100% at ATP max. activation, % at 3 µM. actives 0.02% (n = 360,000);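 active = activation above the run cutoff, the mean activation of all test compounds plus 3 SD, cut at about 40% in these data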;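 also: peak over basal fluorescence ratio in a 140 s read after ATP addition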
M1 ag = activates human CHRM1 receptor; AID 588814; P11229; CHO-K1 hM1, Fluo-8 calcium fluorescence, agonist mode; 0% DMSO, 100% acetylcholine EC100; actives 0.33% (n = 360,000); activation, % at 3 µM;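 active = activation above the run's mean compound activation plus 3 SD, cut at about 16% in these data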;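 also: peak over basal fluorescence ratio within a 140 s kinetic read after compound addition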
Target sequence (P11229 whole entry, looked up): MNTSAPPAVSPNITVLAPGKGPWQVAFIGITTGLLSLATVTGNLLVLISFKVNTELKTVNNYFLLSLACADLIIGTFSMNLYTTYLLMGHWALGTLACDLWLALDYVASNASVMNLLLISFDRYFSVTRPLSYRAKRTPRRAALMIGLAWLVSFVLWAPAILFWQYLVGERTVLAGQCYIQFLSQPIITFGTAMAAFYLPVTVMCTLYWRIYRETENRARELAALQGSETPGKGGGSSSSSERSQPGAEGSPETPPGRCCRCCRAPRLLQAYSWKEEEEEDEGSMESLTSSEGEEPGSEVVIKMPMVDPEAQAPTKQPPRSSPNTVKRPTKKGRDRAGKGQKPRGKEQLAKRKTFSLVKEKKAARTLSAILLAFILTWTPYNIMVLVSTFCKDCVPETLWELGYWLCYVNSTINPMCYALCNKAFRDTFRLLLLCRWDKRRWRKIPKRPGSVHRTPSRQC
M1 ag parental = counter-screen for M1 agonists: effect in parental CHO-K1 cells; Fluo-8 calcium fluorescence; scaled to maximal ATP response, vehicle zero; activation, % at 3 µM; actives 0.48% (n = 360,000); AID 602248; in the data active = activation above about 15%;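 also: untransfected CHO-K1 host cells lacking M1 receptor as counterscreen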
CHO-K1 Ca antag = M1 antagonist counterscreen hit in parental CHO-K1 cells | ATP-induced calcium, Fluo-8 fluorescence | inhibition, % at 3 µM | actives 0.6% (n = 360,000) | AID 602250;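 active = inhibition above a per-plate cutoff, the plate's mean sample inhibition plus 3 SD, cut at about 24% in these data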;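 also: 0% = DMSO plus EC80 ATP and 100% = DMSO alone without ATP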
M1 PAM = human CHRM1 positive allosteric modulation. CHO-K1 hM1, Fluo-8 calcium fluorescence, ACh EC20; 0% = ACh EC20, 100% = maximal ACh. actives 0.088% (n = 360,000). P11229. activation, % at 3 µM; in the data active = activation above about 19%, passing the limit was not always enough
M1 antag = human CHRM1 antagonism. inhibition, % at 3 µM. CHO-K1 hM1, Fluo-8 calcium fluorescence, ACh EC80 antagonist. AID 588852. actives 1.3% (n = 360,000). P11229;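 active = percent inhibition above its own plate's cutoff, namely the mean of that plate's compound wells plus 3 SD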;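 also: peak over basal fluorescence ratio during 140 s after agonist addition; 0% = ACh EC80 plus DMSO and 100% = DMSO alone without agonist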
* marks the source's active call; other numbers are inactive results; / = no result shown. Most compounds without a hit are left out; they make up all but 2.4% or so of the library.

SMILES	M1 PAM parental	M1 ag	M1 ag parental	CHO-K1 Ca antag	M1 PAM	M1 antag
FC(F)(F)c1ccccc1Cc1c(-c2ccc(Cl)cc2)nc2ccc(Br)cn12	-4	-2	0	-12	2	-26
O=C(NC1CCCCCC1)c1cccc(N2CCCC2=O)c1	-6	-3	0	32*	-13	6
Cc1cc(C(=O)NNC(=O)c2sccc2C)c(C)o1	11	1	7	4	8	-4
COc1ccc(C(=O)C(=O)c2ccc(OCCO)cc2)cc1	7	2	1	-15	30*	-20
COc1ccc(CN2CCN(C(=O)c3cc(-c4cccnc4)nc4ccc(Cl)cc34)CC2)c(OC)c1OC	-19	-3	6	13	-22	58*
C=CC(O)(C#CCN(CC)CC)c1ccccc1 (configuration not stated)	18	-4	0	-11	-18	38*
COc1ccc(C(=O)Nc2ccc(C(=O)N3CCC(C)CC3)cc2)cc1OC	-5	-1	1	10	-4	7
O=C(CSc1nnc(-c2cccc(Br)c2)o1)NCC1CCCO1 (configuration not stated)	-12	0	0	26*	5	1
CCc1ccc(OC)c(S(=O)(=O)Nc2ccc(Cc3ccncc3)cc2)c1	18	-6	15*	12	-18	36*
CN1CCN(c2nnc(-c3ccccc3)c(-c3ccccc3)n2)CC1	-13	-9	0	6	-20	39*
C=CCc1ccccc1OCC(O)CN1CCN(C(=O)OCC)CC1 (configuration not stated)	22	43*	3	-10	-21	28
CC1CCCN(c2ccc(C(=O)OCC(=O)N3c4ccccc4Sc4ccccc43)cc2[N+](=O)[O-])C1 (configuration not stated)	-5	-11	0	2	-26	35*
CCCCSc1nc2c(cc1C#N)CCC2	13	-2	0	-19	5	-11
CC1(C)CC(=O)C(C=Nc2ccccc2C(=O)O)=C(O)C1	12	-6	0	0	9	-5
CCOC(=O)n1c(=O)[nH]c2ccc(Br)cc21	8	-4	0	3	14	-14
C[C@]12CCC(=O)C=C1CC[C@@H]1[C@@H]2[C@@H](O)C[C@@]2(C)[C@H]1CC[C@]2(O)C(=O)COC(=O)CCC(=O)O	4	-4	1	2	6	-29
O=C1CCCN1c1ccc([N+](=O)[O-])cc1	-12	0	0	29*	6	-8
CCn1c(C)nc2cc(C(=O)OC(C(F)(F)C(F)F)C(F)(F)C(F)F)ccc21	-11	1	14	45*	-12	29*
COc1ccc(C(=O)Nc2nc(CC(=O)NCc3ccc(F)cc3)cs2)cc1	-13	1	20*	12	-13	17
Cc1ccc(C(=O)N2CCC(C(=O)c3ccc(F)cc3)CC2)cc1	-8	-2	2	-2	3	1
NC(=O)c1ccsc1NC(=O)COC(=O)c1cnccn1	-23	4	0	12	16	-4
CCN(c1ccc(NC(=O)COC(=O)C2CCN(c3ccc(C(F)(F)F)cn3)CC2)cc1)C(C)C	-9	-8	1	-15	-20	35*
Cc1ccc(NC(=O)c2cc(S(=O)(=O)N(C)C)ccc2N2CCCC2)cc1S(=O)(=O)N(C)C	8	-7	1	-3	-21	32*
CCOC(=O)c1ccc[n+](CC(=O)Nc2cc(C(F)(F)F)ccc2Cl)c1	27	-6	1	-11	0	2
O=C(Cc1cccc2ccccc12)NCCOc1ccccc1F	1	-3	0	10	7	1
SMILES	M1 PAM parental	M1 ag	M1 ag parental	CHO-K1 Ca antag	M1 PAM	M1 antag
O=C1NC2c3c(Cl)sc(Cl)c3C(=O)C2O1 (configuration not stated)	4	5	0	-8	28*	-28
COC(=O)c1[nH]c2ccccc2c1NC(=O)CN1CCCCCC1	15	-3	1	-8	-1	7
COc1ccc(/C=C(\NC(=O)c2ccc(C)cc2)C(=O)N2CCCCC2)cc1	-5	-2	0	-8	0	-4
O=c1oc2c(O)cccc2cc1-c1nc2ccccc2[nH]1	-8	18*	13	11	-9	10
CN(CC(=O)Nc1ccc(Cl)c(C(F)(F)F)c1)C(=O)c1ccc2c(c1)NC(=O)CS2	-4	-8	3	-10	14	2
CCOCCCNC(=O)c1c(C)[nH]c(C(=O)OCC)c1C	1	-4	0	10	3	-1
O=C(Nc1nnc(-c2ccccc2Cl)o1)c1nc2ccccc2s1	0	74*	48*	0	-6	1
O=S(=O)(c1ccc2nc(N3CCN(c4ccccc4F)CC3)ccc2c1)N1CCCCC1	-6	-1	2	25*	-3	3
COc1ccccc1NC(=O)CSc1nc2[nH]ncc2c(=O)[nH]1	1	0	1	3	8	-23
Nc1cc(=O)[nH]c(SCC(=O)N2CCC(Cc3ccccc3)CC2)n1	-20	-2	0	4	-4	4
O=C1NC(=O)C(c2ccccc2)(c2ccccn2)N1 (configuration not stated)	15	-5	2	-7	8	-4
CCC(C(=O)NC1CCCCC1)n1c(SCc2cccc(C)c2)nc2ccncc21 (configuration not stated)	7	-11	2	-9	-29	28
CC1(C)CC(NC(=S)NC(=O)c2cc(Br)ccc2Cl)CC(C)(C)N1	-4	22*	0	2	11	-5
COc1ccc(C(=O)C2CCCN(Cc3ccc4c(c3)OCCO4)C2)cc1F (configuration not stated)	13	-6	2	-13	-20	12
CC1(C(=O)NS(=O)(=O)c2ccc(C#N)cc2)CCN1C(=O)Cc1cc(F)ccc1F (configuration not stated)	-4	0	2	21	2	-7
COc1ccccc1NC(=O)CN1CCN(C2c3ccccc3-c3ccccc32)CC1	48*	6	4	-28	0	4
CCSc1nsc(NC(=O)Nc2ccccc2F)n1	-7	4	14	6	-12	22
